# Data published in PubChem BioAssay (NCATS).
# Inconclusive results are not listed. Activity calls are given as the source filed them. Calls come from the whole dose curve; as a rule, active = well fitted curve in the direction sought with a large enough effect; inconclusive = small, poorly fitted or top-dose-only effect, or another doubt; inactive = no such curve, though single readings can be large; an effect the other way counts as inactive or inconclusive.
# Tests used:
# [1] = qHTS of pediatric cancer cell lines to identify multiple opportunities for drug repurposing: Primary screen for BT-37 cells (AID 1347094)
# Summary of the method: (§1)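 Viability was measured as metabolically active cells after 48 hours of treatment, read by CellTiter-Glo luminescence. Compounds were tested at multiple final concentrations, giving concentration-response curves.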
# [2] = qHTS of pediatric cancer cell lines to identify multiple opportunities for drug repurposing: Primary screen for NB-EBc1 cells (AID 1347095)
# Summary of the method: as §1
# [3] = qHTS of pediatric cancer cell lines to identify multiple opportunities for drug repurposing: Primary screen for U-2 OS cells (AID 1347096); note: nearly all actives have a fitted effect of over 50% in size
# Summary of the method: (§2)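 Viability after 48 h compound treatment at 37C, 500-1,000 cells/well, read as ATP luminescence with CellTiter-Glo. Primary screens used 11-point (MIPE, 0.78 nM-46 µM) or 8-point (NPC, 0.59 nM-46 µM) final concentrations; follow-up screens used 11-point dilutions.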
# [4] = qHTS of pediatric cancer cell lines to identify multiple opportunities for drug repurposing: Primary screen for Saos-2 cells (AID 1347097); note: nearly all actives have a fitted effect of over 40% in size
# Summary of the method: as §1
# [5] = qHTS of pediatric cancer cell lines to identify multiple opportunities for drug repurposing: Primary screen for SK-N-SH cells (AID 1347098); note: nearly all actives have a fitted effect of over 65% in size
# Summary of the method: (§3)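 Cells (500-1,000/well) rested 5 h, then received compounds for 48 h; metabolically active cells were measured by CellTiter-Glo luminescence. Final concentrations spanned up to 46 µM (MIPE, 11-point) or 0.59 nM-46 µM (NPC, 8-point) in primary screens, 11-point in follow-ups.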
# [6] = qHTS of pediatric cancer cell lines to identify multiple opportunities for drug repurposing: Primary screen for NB1643 cells (AID 1347099); note: nearly all actives have a fitted effect of over 50% in size
# Summary of the method: as §1
# [7] = qHTS of pediatric cancer cell lines to identify multiple opportunities for drug repurposing: Primary screen for LAN-5 cells (AID 1347100)
# Summary of the method: as §2
# [8] = qHTS of pediatric cancer cell lines to identify multiple opportunities for drug repurposing: Primary screen for BT-12 cells (AID 1347101); note: nearly all actives have a fitted effect of over 25% in size
# Summary of the method: as §3
# [9] = qHTS of pediatric cancer cell lines to identify multiple opportunities for drug repurposing: Primary screen for Rh18 cells (AID 1347102); note: nearly all actives have a fitted effect of over 65% in size
# Summary of the method: as §2
# [10] = qHTS of pediatric cancer cell lines to identify multiple opportunities for drug repurposing: Primary screen for OHS-50 cells (AID 1347103); note: nearly all actives have a fitted effect of over 40% in size
# Summary of the method: as §3
# [11] = qHTS of pediatric cancer cell lines to identify multiple opportunities for drug repurposing: Primary screen for RD cells (AID 1347104); note: nearly all actives have a fitted effect of over 55% in size
# Summary of the method: as §1
# [12] = qHTS of pediatric cancer cell lines to identify multiple opportunities for drug repurposing: Primary screen for MG 63 (6-TG R) cells (AID 1347105); note: nearly all actives have a fitted effect of over 50% in size
# Summary of the method: as §1
# [13] = qHTS of pediatric cancer cell lines to identify multiple opportunities for drug repurposing: Primary screen for control Hh wild type fibroblast cells (AID 1347106); note: nearly all actives have a fitted effect of over 55% in size
# Summary of the method: as §2
# [14] = qHTS of pediatric cancer cell lines to identify multiple opportunities for drug repurposing: Primary screen for Rh30 cells (AID 1347107); note: nearly all actives have a fitted effect of over 75% in size
# Summary of the method: as §2
# [15] = qHTS of pediatric cancer cell lines to identify multiple opportunities for drug repurposing: Confirmatory screen for NB1643 cells (AID 1347109); note: nearly all actives have a fitted effect of over 45% in size
# Summary of the method: as §2
# [16] = qHTS of pediatric cancer cell lines to identify multiple opportunities for drug repurposing: Confirmatory screen for A673 cells (AID 1347110); note: nearly all actives have a fitted effect of over 65% in size
# Summary of the method: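 A673 cells at 500-1,000 cells/well were dosed 5 h after plating, in dilution series up to 46 uM final; primary runs used 8 or 11 points and confirmatory runs used 11 points. Viability was read by CellTiter-Glo luminescence after 48 h, against DMSO and 2.3 uM bortezomib controls.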
# [17] = qHTS of pediatric cancer cell lines to identify multiple opportunities for drug repurposing: Confirmatory screen for SK-N-MC cells (AID 1347111);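 note: cells exposed to compound for 48 h before the readout; nearly all actives have a fitted effect of over 70% in size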
# Summary of the method: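 SK-N-MC cells at 500-1,000 cells/well in growth media were pre-incubated 5 h, then exposed to compounds at 11-point dilutions for 48 h at 37 degrees C, 5% CO2. Viability was read as CellTiter-Glo luminescence.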
# [18] = qHTS of pediatric cancer cell lines to identify multiple opportunities for drug repurposing: Confirmatory screen for LAN-5 cells (AID 1347113); note: nearly all actives have a fitted effect of over 65% in size
# Summary of the method: as §2
# [19] = qHTS of pediatric cancer cell lines to identify multiple opportunities for drug repurposing: Primary screen for Rh41 cells (AID 1347108); note: nearly all actives have a fitted effect of over 70% in size
# Summary of the method: as §1
# [20] = qHTS of pediatric cancer cell lines to identify multiple opportunities for drug repurposing: Confirmatory screen for BT-12 cells (AID 1347112); note: nearly all actives have a fitted effect of over 55% in size
# Summary of the method: as §2
# Potency is the fitted concentration of half-maximal effect.
SMILES,Potency [1],Potency [2],Potency [3],Potency [4],Potency [5],Potency [6],Potency [7],Potency [8],Potency [9],Potency [10],Potency [11],Potency [12],Potency [13],Potency [14],Potency [15],Potency [16],Potency [17],Potency [18],Potency [19],Potency [20]
COc1ccc(CCC(=O)c2c(O)cc(O[C@@H]3O[C@H](CO)[C@@H](O)[C@H](O)[C@@H]3O[C@@H]3O[C@@H](C)[C@H](O)[C@@H](O)[C@@H]3O)cc2O)cc1O,inactive,inactive,inactive,inactive,13.6 µM (active),13.2 µM (active),inactive,inactive,inactive,inactive,13.2 µM (active),inactive,3.72 µM (active),–,–,–,–,–,–,–
COc1ccc(Nc2cc(-c3cnc(N)nc3)nc(N3CCOCC3)n2)cn1,13.7 µM (active),2.96 µM (active),14.8 µM (active),1.18 µM (active),7.64 µM (active),2.96 µM (active),4.18 µM (active),21.7 µM (active),6.62 µM (active),0.385 µM (active),4.18 µM (active),3.72 µM (active),–,5.9 µM (active),8.27 µM (active),9.27 µM (active),6.57 µM (active),2.33 µM (active),–,–
COC[C@H](NC(=O)c1cnc(C)s1)C(=O)N[C@@H](COC)C(=O)N[C@@H](Cc1ccccc1)C(=O)[C@@]1(C)CO1,0.273 µM (active),0.0833 µM (active),0.372 µM (active),0.662 µM (active),0.541 µM (active),0.132 µM (active),0.132 µM (active),0.432 µM (active),–,0.193 µM (active),0.166 µM (active),0.235 µM (active),0.935 µM (active),1.66 µM (active),–,–,0.0369 µM (active),0.329 µM (active),0.296 µM (active),–
OCc1ccccc1O[C@@H]1O[C@H](CO)[C@H](O)[C@H](O)[C@H]1O,inactive,inactive,inactive,inactive,inactive,inactive,inactive,inactive,–,inactive,inactive,inactive,inactive,inactive,–,–,–,–,inactive,–
CC[C@H]1OC(=O)[C@H](C)[C@@H](O[C@H]2C[C@@](C)(OC)[C@@H](O)[C@H](C)O2)[C@H](C)[C@@H](O[C@@H]2O[C@@H](C)C[C@H](N(C)C)[C@@H]2O)[C@](C)(O)C[C@@H](C)C(=O)[C@H](C)[C@@H](O)[C@]1(C)O,inactive,inactive,inactive,inactive,inactive,inactive,inactive,inactive,inactive,–,inactive,inactive,inactive,inactive,–,–,–,–,–,–
CCS(=O)(=O)Nc1ccc2[nH]c(O)c(C(=Nc3ccc(CN4CCCCC4)cc3)c3ccccc3)c2c1,27.3 µM (active),0.187 µM (active),5.9 µM (active),0.662 µM (active),1.21 µM (active),0.118 µM (active),0.0372 µM (active),21.7 µM (active),4.18 µM (active),1.53 µM (active),0.469 µM (active),5.9 µM (active),inactive,–,0.0657 µM (active),0.928 µM (active),0.0737 µM (active),0.185 µM (active),0.743 µM (active),–
CCN(CC)CCNC(=O)c1c(C)[nH]c(C=C2C(=O)Nc3ccc(F)cc32)c1C,17.7 µM (active),7.62 µM (active),21.5 µM (active),4.29 µM (active),22.1 µM (active),38.2 µM (active),4.29 µM (active),44.4 µM (active),17.1 µM (active),1.4 µM (active),9.59 µM (active),13.6 µM (active),17.1 µM (active),27 µM (active),10.7 µM (active),10.7 µM (active),–,10.7 µM (active),13.6 µM (active),33.9 µM (active)
CC(C=CC(=O)NO)=C[C@@H](C)C(=O)c1ccc(N(C)C)cc1,1.22 µM (active),0.418 µM (active),1.48 µM (active),0.935 µM (active),2.71 µM (active),0.935 µM (active),0.59 µM (active),1.93 µM (active),–,0.863 µM (active),1.32 µM (active),2.35 µM (active),10.5 µM (active),7.43 µM (active),0.585 µM (active),0.827 µM (active),0.185 µM (active),0.414 µM (active),1.48 µM (active),2.93 µM (active)
Cn1cnc(=N)c2[nH]cnc21,1.37 µM (active),0.662 µM (active),2.35 µM (active),0.743 µM (active),1.92 µM (active),0.166 µM (active),0.418 µM (active),1.53 µM (active),0.264 µM (active),0.109 µM (active),0.935 µM (active),1.48 µM (active),inactive,14.8 µM (active),–,–,inactive,inactive,0.469 µM (active),–
COc1cc2c(Nc3ccc(Cl)c(Cl)c3F)ncnc2cc1OCC1C[C@@H]2CN(C)C[C@H]2C1,24.3 µM (active),16.6 µM (active),18.7 µM (active),16.6 µM (active),12.1 µM (active),14.8 µM (active),11.8 µM (active),24.3 µM (active),18.7 µM (active),4.85 µM (active),16.6 µM (active),14.8 µM (active),20.9 µM (active),–,–,–,–,–,9.35 µM (active),–
